Among all 62,000 compounds or so, about 100 (0.16%) were called active. The entries come from a sample that favours actives as a whole. Values without a mark were called inactive.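 Rule for the calls: active = inhibition above 20% in each of the two 10-compound mixture wells holding the compound; inactive = the rest.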

For the test, the target named is Complement C1s subcomponent (Homo sapiens) (UniProt P09871). As to the kind of experiment: human C1s inhibition by compound pools – biochemical, 10-compound mixtures, primary screen (AID 538).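 Note: 0% = enzyme wells lacking compound mixture and 100% = no-enzyme blank wells.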 As to conditions: purified C1s, fluorogenic AMC substrate, pooled mixtures; screened at 5 µM (by protocol).
Complement C1s subcomponent (Homo sapiens), sequence (P09871 16-437 limits assumed): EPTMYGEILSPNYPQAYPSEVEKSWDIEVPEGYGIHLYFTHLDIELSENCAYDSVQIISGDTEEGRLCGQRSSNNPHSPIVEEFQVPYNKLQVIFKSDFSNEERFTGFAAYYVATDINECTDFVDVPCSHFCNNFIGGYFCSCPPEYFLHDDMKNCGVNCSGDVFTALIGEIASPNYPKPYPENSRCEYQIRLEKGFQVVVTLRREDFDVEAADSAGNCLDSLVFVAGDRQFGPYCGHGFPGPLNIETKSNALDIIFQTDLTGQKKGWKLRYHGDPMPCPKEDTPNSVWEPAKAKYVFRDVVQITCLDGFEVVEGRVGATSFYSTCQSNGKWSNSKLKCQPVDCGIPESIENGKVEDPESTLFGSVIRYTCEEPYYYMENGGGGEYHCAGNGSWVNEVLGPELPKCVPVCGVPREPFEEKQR
Complement C1s subcomponent (Homo sapiens), sequence (P09871 438-688 limits assumed): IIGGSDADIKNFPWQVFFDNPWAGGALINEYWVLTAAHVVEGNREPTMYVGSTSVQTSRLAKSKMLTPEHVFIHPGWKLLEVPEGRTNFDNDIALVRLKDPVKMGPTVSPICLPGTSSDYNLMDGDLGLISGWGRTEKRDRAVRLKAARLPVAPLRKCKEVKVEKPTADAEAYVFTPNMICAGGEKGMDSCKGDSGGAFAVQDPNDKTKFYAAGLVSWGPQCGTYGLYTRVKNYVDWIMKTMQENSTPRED
Regarding `O=c1[nH]nc(CSCc2ccccc2Cl)[nH]1`, the mean inhibition % of two 10-compound mixtures (hits give high values) was -7.92%.

Turning to `Cn1c(SCC(=O)Nc2cccc(NC(=O)c3cccs3)c2)nnc1-c1ccncc1`, the mean inhibition % of two 10-compound mixtures (hits give high values) was -18.6%.

Consider `Cc1nnc(C)n1/N=C/c1ccc(C(C)C)cc1`, for which the mean inhibition % of two 10-compound mixtures (hits give high values) was 5.96%.

As to `CCCC(=O)Nc1ccc(C(=O)NCCCn2ccnc2)cc1`, the mean inhibition % of two 10-compound mixtures (hits give high values) was 14.7%.

In the case of `COC(=O)c1ccc(NC(=O)CSc2nnc(-c3ccncc3)n2C)cc1`, the mean inhibition % of two 10-compound mixtures (hits give high values) was 4.27%.

On to `O=C(O)COc1nsnc1N1CCOCC1`, for which the mean inhibition % of two 10-compound mixtures (hits give high values) was -1.36%.

In the case of `CCOc1ccc(-c2nnn(CC(=O)N3CCN(c4ccc(F)cc4)CC3)n2)cc1OCC`, the mean inhibition % of two 10-compound mixtures (hits give high values) is -19.4%.

Take `COC(=O)c1ccc(S(=O)(=O)c2ccc(C(=O)OC)s2)s1`: the mean inhibition % of two 10-compound mixtures (hits give high values) is -14%.

On to `O=S(=O)(NCCOc1cccc2cccnc12)c1ccc(F)cc1`, for which the mean inhibition % of two 10-compound mixtures (hits give high values) is 8.29%.

With `COc1cccc(C(=O)Nc2c3c(nn2-c2cccc(C)c2C)CS(=O)(=O)C3)c1OC`, the mean inhibition % of two 10-compound mixtures (hits give high values) is -0.81%.

`CCC(=O)Nc1cccc(NC(=O)CSc2nnnn2C2CCCC2)c1`: the mean inhibition % of two 10-compound mixtures (hits give high values) was 2.81%.

Take `COc1c(Br)cc2c(C)c(C(=O)N3CCOCC3)oc2c1Br`: the mean inhibition % of two 10-compound mixtures (hits give high values) was 2.58%.

As for `C=CCn1c(CC(=O)Nc2cccc(OC)c2)nnc1SCC(=O)NC1CCCCC1`, the mean inhibition % of two 10-compound mixtures (hits give high values) is -2.35%.

As for `N#Cc1cccc(NC(=O)CCC2CCCC2)c1`, the mean inhibition % of two 10-compound mixtures (hits give high values) was -2.16%.

Regarding `Cc1ccc(C)c(N2CCN(C(=O)CCc3nc4ccccc4[nH]3)CC2)c1`, the mean inhibition % of two 10-compound mixtures (hits give high values) was 1.21%.

For the compound `Cc1nc(Nc2ccc3c(c2)OCCO3)c2nnn(Cc3ccccc3Cl)c2n1`, the mean inhibition % of two 10-compound mixtures (hits give high values) was -7.66%.

Turning to `CCC/C(O)=C1\C(=O)CC(C)(C)CC1=Nc1ccccc1OC`, the mean inhibition % of two 10-compound mixtures (hits give high values) was 9.67%.

On to `O=C1NC2(CCCCC2)N=C1c1ccccc1`, for which the mean inhibition % of two 10-compound mixtures (hits give high values) is 2.35%.

`COc1ccccc1-c1cc(C(=O)NCCCn2ccnc2)no1`: the mean inhibition % of two 10-compound mixtures (hits give high values) was 9.65%.

As for `Cc1c(NC(=O)Nc2ccccc2Cl)sc(=S)n1C`, the mean inhibition % of two 10-compound mixtures (hits give high values) was -6.43%.

For the compound `O=C(NCCCN1CCOCC1)c1cc(-c2ccc(Cl)cc2)on1`, the mean inhibition % of two 10-compound mixtures (hits give high values) was 4.71%.

On to `Cc1nn(-c2ccccc2)c2[nH]c(C(F)(F)F)cc(=O)c12`, for which the mean inhibition % of two 10-compound mixtures (hits give high values) was 1.25%.

For `Clc1ccc(Cn2ncc3c(NCc4cccnc4)ncnc32)cc1`, the mean inhibition % of two 10-compound mixtures (hits give high values) was 3.33%.

On to `Cn1c(SCC(=O)N2CCOCC2)nnc1-c1ccc(NC(=O)c2ccccc2F)cc1`, for which the mean inhibition % of two 10-compound mixtures (hits give high values) is 3.6%.

Consider `CCOc1ccc(S(=O)(=O)N(CC(=O)O)c2ccccc2)cc1`, for which the mean inhibition % of two 10-compound mixtures (hits give high values) is -11.4%.

Take `CC(C)C(NC(=O)c1cccc(S(=O)(=O)N2CCOCC2)c1)C(=O)NCCc1ccccn1` (stereo unspecified): the mean inhibition % of two 10-compound mixtures (hits give high values) was -12.8%.

With `CCN(c1ccccc1)S(=O)(=O)c1cccc(C(=O)O)c1`, the mean inhibition % of two 10-compound mixtures (hits give high values) was -13.8%.

For `O=C(Cn1cnc2c(cnn2-c2ccccc2)c1=O)NCc1ccccc1`, the mean inhibition % of two 10-compound mixtures (hits give high values) was 4.69%.

In the case of `CCN=C1SC(CC(=O)Nc2ccc(C)cc2)C(=O)N1CC` (stereo unspecified), the mean inhibition % of two 10-compound mixtures (hits give high values) was -15%.

Turning to `CC(=O)N1CCN(C(=O)c2cccc(S(=O)(=O)Nc3ccc(C)cc3)c2)CC1`, the mean inhibition % of two 10-compound mixtures (hits give high values) is 66.7% (active).

Turning to `CC1CN(Cc2nc3c(c(=O)n(C)c(=O)n3C)n2Cc2cccc(Cl)c2)CC(C)O1` (stereo unspecified), the mean inhibition % of two 10-compound mixtures (hits give high values) was -18.5%.

For `COC(=O)c1ccc(Oc2nc(NC(C)C)nc(SC)n2)cc1`, the mean inhibition % of two 10-compound mixtures (hits give high values) is -1.35%.

In the case of `CCOC(=O)C1C(=O)OC2(CCCC2)C1C(=O)OCC` (stereo unspecified), the mean inhibition % of two 10-compound mixtures (hits give high values) was 0.585%.

For `CCOC(=O)CCC(=O)OCC(=O)NC(C)C1CC2CCC1C2` (stereo unspecified), the mean inhibition % of two 10-compound mixtures (hits give high values) is -1.13%.

For the compound `CN1CCCc2cc(C#N)c(=O)[nH]c21`, the mean inhibition % of two 10-compound mixtures (hits give high values) is -74.4%.

With `COc1ccccc1N(C(=O)Cn1nnc2ccccc21)C(C(=O)NCc1ccco1)c1ccc(C)o1` (stereo unspecified), the mean inhibition % of two 10-compound mixtures (hits give high values) was 8.72%.

Take `CCCCSc1nnc(-c2ccc(NC(=O)CC)cc2)n1C`: the mean inhibition % of two 10-compound mixtures (hits give high values) is 10.2%.

On to `Cc1cccc(N2CCN(S(=O)(=O)c3ccc4c(c3)c(=O)n(C)c(=O)n4C)CC2C)c1` (stereo unspecified), for which the mean inhibition % of two 10-compound mixtures (hits give high values) is 12.1%.

`Cc1ccc(-c2nc(COC(=O)c3c(C)noc3C)cs2)cc1`: the mean inhibition % of two 10-compound mixtures (hits give high values) is 3.81%.

Regarding `CC1(C)CC(=O)C=C(NCc2ccncc2)C1`, the mean inhibition % of two 10-compound mixtures (hits give high values) was -4.76%.

In the case of `CCc1cc(Br)ccc1NC(=O)C1CCCO1` (stereo unspecified), the mean inhibition % of two 10-compound mixtures (hits give high values) is 4.52%.

In the case of `OC(COc1cccc2ccccc12)CN1CCN(c2ccccn2)CC1` (stereo unspecified), the mean inhibition % of two 10-compound mixtures (hits give high values) was -2.25%.

For `COc1ccc(N2C(=O)CN=C2Nc2cccc(C)c2C)cc1OC`, the mean inhibition % of two 10-compound mixtures (hits give high values) is 13.9%.

As for `Cc1ccc(NC(=O)N2CCC(C(=O)NCc3ccc(F)cc3)CC2)cc1`, the mean inhibition % of two 10-compound mixtures (hits give high values) was 26.6%.

Take `CCCOC(=O)C1=C(C)NC2=C(C(=O)C(C(=O)OC)C(C)C2)C1c1ccc(N(C)C)cc1` (stereo unspecified): the mean inhibition % of two 10-compound mixtures (hits give high values) was -5.72%.

As for `O=C(CSc1nc2cc3c(cc2c(=O)n1CCC1=CCCCC1)OCO3)NCc1ccco1`, the mean inhibition % of two 10-compound mixtures (hits give high values) is 2.65%.

As for `CCOC(=O)COc1ccc(Cl)cc1C1NC(=O)NC(C)=C1C(C)=O` (stereo unspecified), the mean inhibition % of two 10-compound mixtures (hits give high values) was -13%.

In the case of `COc1cccc(C2/C(=C(/O)c3ccc(F)cc3)C(=O)C(=O)N2CCN(C)C)c1` (stereo unspecified), the mean inhibition % of two 10-compound mixtures (hits give high values) is 2.55%.

On to `COc1cccc(N2C(=O)CC(N3CCN(S(=O)(=O)c4ccccc4)CC3)C2=O)c1` (stereo unspecified), for which the mean inhibition % of two 10-compound mixtures (hits give high values) is -26.5%.

As to `CCCn1c(SCC(=O)c2ccc3c(c2)OCCO3)nnc1C(C)C`, the mean inhibition % of two 10-compound mixtures (hits give high values) is -7.42%.

For `CCn1ncc(C2=NOC(C(=O)Nc3ccccc3C(=O)OC)C2)c1C` (stereo unspecified), the mean inhibition % of two 10-compound mixtures (hits give high values) was 1.96%.

Consider `COc1cccc(-c2nnc(NC(=O)c3ccc(S(=O)(=O)N(CC(C)C)CC(C)C)cc3)o2)c1`, for which the mean inhibition % of two 10-compound mixtures (hits give high values) was 14%.

As to `CSc1cccc(NC(=O)C2CCCN2S(=O)(=O)c2ccc3c(c2)CCC(=O)N3)c1` (stereo unspecified), the mean inhibition % of two 10-compound mixtures (hits give high values) was -3.33%.

With `N#Cc1cccc(CSc2nnc(CCCO)n2-c2ccccc2)c1`, the mean inhibition % of two 10-compound mixtures (hits give high values) is -5.26%.

For the compound `COC(=O)C(C)Sc1ccc2nnc(-c3cccc(F)c3)n2n1` (stereo unspecified), the mean inhibition % of two 10-compound mixtures (hits give high values) was -5.87%.

`Cc1nc(C)c(C(=O)Nc2ccc(C)c(F)c2)o1`: the mean inhibition % of two 10-compound mixtures (hits give high values) was 4.8%.

In the case of `CCN(Cc1ccncc1)C(=O)c1cccc(S(=O)(=O)N2CCOCC2)c1`, the mean inhibition % of two 10-compound mixtures (hits give high values) was 2.16%.

Regarding `O=C(C(Cc1ccccc1)n1cccc1)N1CCN(C2CCCCC2)CC1` (stereo unspecified), the mean inhibition % of two 10-compound mixtures (hits give high values) was 11.2%.

Consider `CCCC(C(=O)N1CCOCC1)N1C(=O)C2C3C=CC(C3)C2C1=O` (stereo unspecified), for which the mean inhibition % of two 10-compound mixtures (hits give high values) is -8.34%.

Consider `CCCc1cc(=O)n2[nH]c(SCc3ccccc3)nc2n1`, for which the mean inhibition % of two 10-compound mixtures (hits give high values) was -2.75%.

For `O=C(NCC12CC3CC(C1)CC(CNC(=O)N1CCCC1)(C3)C2)N1CCCC1`, the mean inhibition % of two 10-compound mixtures (hits give high values) is 13.6%.

The values above are taken from PubChem BioAssay AID538 (PCMD, 2006).
